Assay results as given in PubChem BioAssay (Tox21).
Records with an inconclusive call do not appear. The source made the active and inactive calls. Unless noted, calls come from the whole dose curve.

Legend:
[1] = Nuclear factor erythroid 2-related factor 2/antioxidant responsive element (Nrf2/ARE) small molecule agonists: qHTS cell viability counter screen in human keratinocytes (AID 1919968; active = well fitted curve in the direction sought with a large enough effect in the repeat runs; an effect the other way counts as inactive or inconclusive; note: nearly all actives have a fitted effect of over 55% in size)
Outline: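 CellTiter-Fluor fluorescence, read 1 h after reagent, gave viability in the same wells as the ARE-luciferase assay. KeratinoSens cells (1,500/well) had 23 h compound exposure at 37 C/5% CO2 following 5 h plating.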

[2] = Nuclear factor erythroid 2-related factor 2/antioxidant responsive element (Nrf2/ARE) small molecule agonists: luciferase reporter gene qHTS assay in human keratinocytes (AID 1919969); note: nearly all actives have a fitted effect of over 35% in size
[3] = target: Gonadotropin-releasing hormone receptor (Homo sapiens) (UniProt P30968); assay: Human gonadotropin-releasing hormone receptor (GnRHR) small molecule agonists, calcium flux assay in GnRHR-HEK293 cells (AID 1920063); note: nearly all actives have a fitted effect of over 35% in size
Chain of Gonadotropin-releasing hormone receptor (Homo sapiens) (P30968 whole entry, looked up): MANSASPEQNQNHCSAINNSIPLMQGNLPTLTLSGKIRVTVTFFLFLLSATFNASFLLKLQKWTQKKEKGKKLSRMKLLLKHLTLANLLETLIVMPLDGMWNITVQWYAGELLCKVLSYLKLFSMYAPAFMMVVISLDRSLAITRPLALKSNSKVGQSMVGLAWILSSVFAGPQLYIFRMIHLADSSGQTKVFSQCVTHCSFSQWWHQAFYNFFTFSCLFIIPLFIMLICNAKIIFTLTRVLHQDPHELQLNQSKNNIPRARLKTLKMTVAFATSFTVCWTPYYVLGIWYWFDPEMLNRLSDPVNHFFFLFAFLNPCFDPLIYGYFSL
Outline: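 Agonist mode: compounds at 15 concentrations, in triplicate, went onto calcium dye-loaded GnRHR-HEK293 cells. Intracellular calcium was then followed as 480/540 nm fluorescence at 1 s intervals over 3 min.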

[4] = target: KiSS-1 receptor (Homo sapiens) (UniProt Q969F8); assay: Human kisspeptin (KISS1R) small molecule agonists, calcium flux assay in KISS1R-HEK293 cells (AID 1920064; active = well fitted curve in the direction sought with a large enough effect in the repeat runs; an effect the other way counts as inactive or inconclusive)
Chain of KiSS-1 receptor (Homo sapiens) (Q969F8 whole entry, looked up): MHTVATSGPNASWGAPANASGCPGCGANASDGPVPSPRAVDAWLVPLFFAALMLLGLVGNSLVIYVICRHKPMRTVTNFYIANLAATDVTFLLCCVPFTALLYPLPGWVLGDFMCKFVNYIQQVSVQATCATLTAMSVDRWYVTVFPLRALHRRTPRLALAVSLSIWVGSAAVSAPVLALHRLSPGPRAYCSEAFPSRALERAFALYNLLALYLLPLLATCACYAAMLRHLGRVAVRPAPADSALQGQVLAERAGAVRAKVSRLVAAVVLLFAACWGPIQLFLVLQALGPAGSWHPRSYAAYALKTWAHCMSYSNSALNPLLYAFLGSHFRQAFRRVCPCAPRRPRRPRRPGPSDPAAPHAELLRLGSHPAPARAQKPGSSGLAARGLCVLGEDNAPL
Outline: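 Agonist mode: intracellular calcium rise tracked at 1 s intervals over 3 min (480/540 nm) immediately after compound addition to dye-loaded KISS1R-HEK293 stable cells. Each compound tested at 15 concentrations in triplicate.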

[5] = G protein-coupled receptor (GPCR) small molecule agonists, calcium flux assay: HEK293 wild type cell line counter screen (AID 1920065)
Outline: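 Calcium flux counter screen: compound added in agonist mode at 15 concentrations in triplicate to dye-loaded parental HEK293 cells. Fluorescence (480/540) read kinetically for 3 min; ATP served as positive control.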

[6] = p53 small molecule agonists, cell-based qHTS assay with human liver microsomes (AID 1963577);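 note: p53 response element beta-lactamase reporter cells with liver microsomes plus NADPH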
Outline: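 HLM-supplemented p53RE-bla reporter assay: 16 h compound exposure at 37 C, microsomes and NADPH each 0.5 mg/mL final, read by fluorescence intensity.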

[7] = p53 small molecule agonists, cell-based qHTS assay with rat liver microsomes (AID 1963578)
Outline: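 Quantitative HTS of the Tox21 10K library: p53RE-bla cells, rat liver microsomes plus NADPH at 0.5 mg/mL final each, 16 h at 37 C, beta-lactamase fluorescence detection.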

[8] = p53 small molecule agonists, cell-based qHTS assay with human liver microsomes: qHTS cell viability counter screen (AID 1963579); note: nearly all actives have a fitted effect of over 45% in size
Outline: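 Viability of p53RE-bla cells is measured as CellTiter-Glo luminescence following a 16 h, 37 C incubation with compound, liver microsomes from human donors and NADPH.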

[9] = p53 small molecule agonists, cell-based qHTS assay with rat liver microsomes: qHTS cell viability counter screen (AID 1963580); note: nearly all actives have a fitted effect of over 45% in size
Outline: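 Rat liver microsome (0.5 mg/mL final) and NADPH (0.5 mg/mL final) co-incubation with compounds for 16 h at 37 C on HCT-116 p53RE-bla cells; cytotoxicity taken from intracellular ATP luminescence.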

[10] = p53 small molecule agonists, cell-based qHTS assay (AID 1963582; active = well fitted activation curve with a large enough effect in the signal ratio in the repeat runs, not every such curve was filed as active; the % refers to the signal ratio)
Outline: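 Read-out is beta-lactamase FRET fluorescence after 2 h at room temperature with LiveBLAzer B/G substrate. p53 response element-bla cells were treated 16 h at 37 C with compounds in DMSO, added 5 h after seeding.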

[11] = target: 5-hydroxytryptamine receptor 2A (Homo sapiens) (UniProt P28223); assay: 5-hydroxytryptamine receptor 2A (HTR2A) small molecule agonists, cell-based qHTS assay (AID 1963587); note: nearly all actives have a fitted effect of over 30% in size
Chain of 5-hydroxytryptamine receptor 2A (Homo sapiens) (P28223 whole entry, looked up): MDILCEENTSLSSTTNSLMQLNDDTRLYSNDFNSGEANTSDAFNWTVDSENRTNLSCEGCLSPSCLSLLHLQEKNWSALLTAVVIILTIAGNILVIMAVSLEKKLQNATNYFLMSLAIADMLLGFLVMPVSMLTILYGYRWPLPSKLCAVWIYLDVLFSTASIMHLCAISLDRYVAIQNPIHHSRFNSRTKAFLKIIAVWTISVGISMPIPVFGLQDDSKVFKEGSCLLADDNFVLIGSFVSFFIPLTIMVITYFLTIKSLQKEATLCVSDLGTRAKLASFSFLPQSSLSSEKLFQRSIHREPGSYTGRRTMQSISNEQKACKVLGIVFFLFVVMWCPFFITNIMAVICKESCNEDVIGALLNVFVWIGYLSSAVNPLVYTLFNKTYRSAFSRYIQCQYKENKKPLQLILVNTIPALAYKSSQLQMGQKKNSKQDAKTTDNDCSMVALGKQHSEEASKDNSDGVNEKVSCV
Outline: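 Kinetic calcium-flux fluorescence (2 min, 1 sec intervals) after compound addition in agonist mode. HTR2A-CHO cells were cultured 18 h, then dye-loaded 1 h at 37 C.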

[12] = target: Muscarinic acetylcholine receptor M1 (Homo sapiens) (UniProt P11229); assay: Cholinergic receptor muscarinic 1 (CHRM1) small molecule agonists, cell-based qHTS assay (AID 1963589); note: nearly all actives have a fitted effect of over 35% in size
Chain of Muscarinic acetylcholine receptor M1 (Homo sapiens) (P11229 whole entry, looked up): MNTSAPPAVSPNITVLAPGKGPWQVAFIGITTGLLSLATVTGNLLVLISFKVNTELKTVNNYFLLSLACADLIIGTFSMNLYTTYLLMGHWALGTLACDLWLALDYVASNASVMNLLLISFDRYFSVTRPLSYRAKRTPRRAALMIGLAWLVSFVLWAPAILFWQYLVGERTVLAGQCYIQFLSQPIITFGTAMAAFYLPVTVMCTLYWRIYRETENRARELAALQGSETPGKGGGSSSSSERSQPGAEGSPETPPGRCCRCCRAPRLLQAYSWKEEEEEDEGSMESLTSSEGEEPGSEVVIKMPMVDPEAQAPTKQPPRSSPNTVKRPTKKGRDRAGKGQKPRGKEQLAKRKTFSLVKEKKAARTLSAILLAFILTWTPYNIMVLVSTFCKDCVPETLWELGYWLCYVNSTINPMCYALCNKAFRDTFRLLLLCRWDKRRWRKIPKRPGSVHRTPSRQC
Outline: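 Agonist-mode calcium-flux screen: compounds at 15 concentrations, three independent runs, were pin-transferred onto dye-loaded human CHRM1-CHO cells. Fluorescence was then recorded kinetically every second over minutes.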

[13] = cAMP Responsive Elements (CRE) small molecule agonists, cell-based qHTS assay (AID 1963590)
Outline: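 Agonist mode: compound added to CRE-bla HEK 293T cells (2,000/well, 18 h after plating) for 3 h at 37 C/5% CO2. Reporter activity detected via FRET beta-lactamase substrate, 2 h room-temperature loading.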

[14] = cAMP Responsive Elements (CRE) small molecule antagonists, cell-based qHTS assay (AID 1963591; active = well fitted inhibition curve with a large enough effect in the signal ratio in the repeat runs, not every such curve was filed as active; the % refers to the signal ratio)
Outline: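 Antagonist mode: compounds are added alongside the adenylyl cyclase activator NKH477 (0.25 uM final) to CRE-bla HEK293T cells for 3 h. LiveBLAzer FRET substrate, 2 h at room temperature, reports bla expression.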

[15] = target: Beta-2 adrenergic receptor (Homo sapiens) (UniProt P07550); assay: Adrenergic beta2 receptor (ADRB2) small molecule antagonists, cell-based qHTS assay (AID 1963592); note: series mostly up to about 92 µM; nearly all actives have a fitted effect of over 50% in size
Chain of Beta-2 adrenergic receptor (Homo sapiens) (P07550 whole entry, looked up): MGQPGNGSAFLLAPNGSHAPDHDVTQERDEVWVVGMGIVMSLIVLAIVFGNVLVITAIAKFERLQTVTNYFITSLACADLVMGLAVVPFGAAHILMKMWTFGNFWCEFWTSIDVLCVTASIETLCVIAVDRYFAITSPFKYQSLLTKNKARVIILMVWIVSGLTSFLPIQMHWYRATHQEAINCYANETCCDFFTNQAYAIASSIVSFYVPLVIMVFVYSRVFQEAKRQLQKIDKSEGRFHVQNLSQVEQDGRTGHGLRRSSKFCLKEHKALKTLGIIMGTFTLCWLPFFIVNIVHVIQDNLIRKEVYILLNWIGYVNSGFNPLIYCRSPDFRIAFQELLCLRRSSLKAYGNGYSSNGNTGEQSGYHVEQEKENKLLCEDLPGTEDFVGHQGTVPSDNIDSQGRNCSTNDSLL
Outline: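 Assay format: CHO-ADRB2 cells, 18-20hr seeding at 37C/5% CO2, then compound plus 1nM isoproterenol agonist mix for 0.5hr RT. Homogeneous time-resolved fluorescence cAMP detection after 1hr, expressed as 665/615 nm ratio.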

[16] = target: D(2) dopamine receptor (Homo sapiens) (UniProt P14416); assay: Dopamine D2 receptor (DRD2) small molecule agonists, cell-based qHTS assay (AID 1963594); note: nearly all actives have a fitted effect of over 35% in size
Chain of D(2) dopamine receptor (Homo sapiens) (P14416 whole entry, looked up): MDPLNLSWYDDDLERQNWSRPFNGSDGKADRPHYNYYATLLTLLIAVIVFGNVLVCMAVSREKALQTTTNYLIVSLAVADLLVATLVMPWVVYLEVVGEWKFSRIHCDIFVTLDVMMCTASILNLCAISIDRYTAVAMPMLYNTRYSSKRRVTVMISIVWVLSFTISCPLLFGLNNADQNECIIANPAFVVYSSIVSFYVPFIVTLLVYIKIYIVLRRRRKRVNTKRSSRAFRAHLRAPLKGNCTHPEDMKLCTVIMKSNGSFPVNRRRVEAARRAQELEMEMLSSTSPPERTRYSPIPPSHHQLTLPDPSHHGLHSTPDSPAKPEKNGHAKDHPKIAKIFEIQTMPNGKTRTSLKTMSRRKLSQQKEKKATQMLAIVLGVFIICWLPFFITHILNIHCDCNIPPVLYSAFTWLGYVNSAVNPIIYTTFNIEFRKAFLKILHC
Outline: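 cAMP accumulation in DRD2-HEK293 cells measured by HTRF after 1 h detection; compounds added 10 min before NKH477 (200nM […]) forskolin-analogue stimulation, 30 min at room temperature, with Ro20-1724 present at 0.1 mM final.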

[17] = target: D(2) dopamine receptor (Homo sapiens) (UniProt P14416); assay: Dopamine D2 receptor (DRD2) small molecule antagonists, cell-based qHTS assay (AID 1963595; active = well fitted inhibition curve with a large enough effect in the signal ratio in the repeat runs, with a control signal flat; the % refers to the signal ratio)
Outline: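 Cells were plated and grown for 24 h at 37 °C. Ro20-1724 (0.1 mM final) went in first, then compound for 10 min. NKH477 (200 nM) with quinpirole (12 nM) followed for 30 min at RT, then HTRF detection reagents for 1 h.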

[18] = target: 5-hydroxytryptamine receptor 2A (Homo sapiens) (UniProt P28223); assay: 5-hydroxytryptamine receptor 2A (HTR2A) small molecule antagonists, cell-based qHTS assay (AID 1963586); note: nearly all actives have a fitted effect of over 45% in size
Outline: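 CHO cells stably expressing human HTR2A were plated for 18 h at 37 C, then loaded with calcium dye for 1 h. Compounds were preincubated 5 min at room temperature before DOI (4 nM solution) was added. Kinetic fluorescence was read for 3 min.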

[19] = target: Muscarinic acetylcholine receptor M1 (Homo sapiens) (UniProt P11229); assay: Cholinergic receptor muscarinic 1 (CHRM1) small molecule antagonists, cell-based qHTS assay (AID 1963588); note: nearly all actives have a fitted effect of over 40% in size
Outline: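 Compounds were tested at 15 concentrations in three independent runs. Dye-loaded CHRM1-CHO cells were exposed 5 min at room temperature before stimulation by acetylcholine added at 50nM. Intracellular calcium was read kinetically on FDSS for 3 min.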
% is set by controls: 0 for no effect and ±100 for the full control effect.

c1ccc2c(c1)Oc1ccccc1S2
inactive: Potency [1] | Potency [2] | Potency [3] | Potency [4] | Potency [5] | Potency [6] | Potency [7] | Potency [8] | Potency [9] | Potency [10] | Potency [11] | Potency [12] | Potency [13] | Potency [14] | Potency [15] | Potency [16] | Potency [17]

CCCCCCCCCCCCCCCCI
inactive: activity change, negative = cytotoxicity [1] 1.33% [at 19 µM] | activity, positive = activation [2] -9.58% [at 19 µM] | activity change [3] 0.684% [at 11.8 µM, stronger effect = higher value] | activation [4] 7.41% [at 15.8 µM] | activation [5] 2.83% [at 11.8 µM] | activation [6] -0.459% [at 13.5 µM] | activation [7] -1.95% [at 13.6 µM] | activity change, negative = cytotoxicity [8] 1.61% [at 13.5 µM] | activity change, negative = cytotoxicity [9] -2.18% [at 13.5 µM] | activation [10] -4.93% [at 13.5 µM] | activity, negative = inhibition [18] -0.251% [at 12.7 µM] | activation [11] -2.69% [at 15.9 µM] | activity, negative = inhibition [19] -11% [at 12.6 µM] | activation [12] 1.29% [at 15.8 µM] | activation [13] -1.28% [at 19 µM] | activity change, negative = inhibition [14] -14.2% [at 18.9 µM] | activity change, negative = inhibition [15] 0.138% [at 19 µM] | activation [16] 2.88% [at 19 µM] | activity change, negative = inhibition [17] -1.21% [at 18.9 µM]

CC(CN1c2ccccc2Sc2ccccc21)N(C)C (configuration not stated)
inactive: Potency [1] | Potency [2] | Potency [3] | Potency [4] | Potency [5] | Potency [6] | Potency [7] | Potency [8] | Potency [9] | Potency [10] | Potency [13] | Potency [14] | Potency [15] | Potency [16]

CCCCCCCCCCCCCCCCC
inactive: Potency [1] | Potency [2] | Potency [3] | Potency [4] | Potency [5] | Potency [6] | Potency [7] | Potency [8] | Potency [9] | Potency [10] | Potency [11] | Potency [19] | Potency [13] | Potency [15] | Potency [16] | Potency [17]

C/C(=C(\CCO)SS/C(CCO)=C(\C)N(C=O)Cc1cnc(C)nc1N)N(C=O)Cc1cnc(C)nc1N
inactive: Potency [1] | Potency [2] | Potency [3] | Potency [4] | Potency [5] | Potency [6] | Potency [7] | Potency [8] | Potency [9] | Potency [10] | Potency [18] | Potency [11] | Potency [19] | Potency [12] | Potency [13] | Potency [14] | Potency [16] | Potency [17]

OC[C@H]1O[C@@H](O[C@H]2[C@H](O)[C@@H](O)[C@H](O)O[C@@H]2CO)[C@H](O)[C@@H](O)[C@H]1O
inactive: Potency [1] | Potency [2] | Potency [3] | Potency [4] | Potency [5] | Potency [6] | Potency [7] | Potency [8] | Potency [9] | Potency [10] | Potency [18] | Potency [11] | Potency [19] | Potency [12] | Potency [13] | Potency [14] | Potency [15] | Potency [16] | Potency [17]

C=CCCCCCCCCO
inactive: Potency [1] | Potency [2] | Potency [3] | Potency [4] | Potency [5] | Potency [6] | Potency [7] | Potency [8] | Potency [9] | Potency [10] | Potency [18] | Potency [11] | Potency [19] | Potency [12] | Potency [13] | Potency [14] | Potency [15] | Potency [16] | Potency [17]
